According to PubChem BioAssay AID2284174 (EPA ToxCast):
Records with an inconclusive call do not appear. The source made the active and inactive calls. Rule for the calls: active = hit-call score of the fitted dose curve at least 0.9, where 1 is the maximum; inconclusive = response in the unintended direction; inactive = score below 0.9.

Molecular target: rat SKCa (Non-Selective), Kcnn1 (gene 54261) (UniProt P70606)
Test: ERF_FR_IC_rKCNN1: Eurofins (ERF) Potassium Ion Channel [125I] Apamin Binding LeadHunter Assay for rat SKCa (Non-Selective)
Procedure: ERF_FR_IC_rKCNN1 is a biochemical, single-readout assay that uses extracted gene-proteins in a cell-free assay. Measurements were taken 1 hour after chemical dosing in a 96-well plate. See SKCa (Non-Selective) Rat Potassium Ion Channel [125I] Apamin Binding Assay, Cerep.ERF_FR_IC_rKCNN1 is an assay component calculated from the ERF_FR_IC_rKCNN1 assay. It is designed to measure radioligand binding using a type of binding reporter as detected by scintillation counting with radiometry technology.Data from the assay component ERF_FR_IC_rKCNN1 was analyzed at the assay endpoint, ERF_FR_IC_rKCNN1, in the positive analysis fitting direction relative to DMSO as the negative control and baseline of activity. Using a type of binding reporter, loss-of-signal activity can be used to understand changes in binding as they relate to gene Kcnn1. To generalize the intended target to other relatable targets, this assay endpoint is annotated to the ion channel intended target family, where the subfamily is voltage gated (Potassium).
This assay measures binding of [125I]apamin to small conductance calcium-activated potassium channel sites [SKCa]. […] Membranes are filtered and washed 3 times and the filters are counted to determine [125I]apamin specifically bound. […]

Chain of rat SKCa (Non-Selective), Kcnn1 (gene 54261) (P70606 whole entry, looked up): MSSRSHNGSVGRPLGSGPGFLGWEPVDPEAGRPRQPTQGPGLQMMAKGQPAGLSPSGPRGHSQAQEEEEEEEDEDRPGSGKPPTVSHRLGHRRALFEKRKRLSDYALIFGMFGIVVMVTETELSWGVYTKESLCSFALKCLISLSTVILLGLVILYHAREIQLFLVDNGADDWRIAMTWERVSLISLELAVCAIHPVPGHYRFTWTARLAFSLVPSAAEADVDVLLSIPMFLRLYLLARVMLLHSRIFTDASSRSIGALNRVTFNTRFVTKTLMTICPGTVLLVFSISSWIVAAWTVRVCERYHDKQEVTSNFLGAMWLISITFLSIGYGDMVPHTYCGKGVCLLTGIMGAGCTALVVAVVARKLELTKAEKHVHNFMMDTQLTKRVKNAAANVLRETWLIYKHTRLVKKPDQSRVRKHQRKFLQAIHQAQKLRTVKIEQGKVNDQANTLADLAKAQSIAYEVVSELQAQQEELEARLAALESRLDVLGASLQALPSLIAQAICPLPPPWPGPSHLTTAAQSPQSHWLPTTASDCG

| SMILES | outcome |
| --- | --- |
| CCCCC[C@H](O)CC(=O)CCc1ccc(O)c(OC)c1 | inactive |
